Data reported in the supplement of paper PMC9694430.
Counter-ions that a name gives are not always drawn.

What follows are compounds tested on T1, LOC_OS06G22820-cb001 (assay: thermal shift delta Tm vs DMSO control; higher = stronger stabilization (binding)). Conditions: 12.5 µM; protein concentration 2 µM.
T1 sequence (whole entry): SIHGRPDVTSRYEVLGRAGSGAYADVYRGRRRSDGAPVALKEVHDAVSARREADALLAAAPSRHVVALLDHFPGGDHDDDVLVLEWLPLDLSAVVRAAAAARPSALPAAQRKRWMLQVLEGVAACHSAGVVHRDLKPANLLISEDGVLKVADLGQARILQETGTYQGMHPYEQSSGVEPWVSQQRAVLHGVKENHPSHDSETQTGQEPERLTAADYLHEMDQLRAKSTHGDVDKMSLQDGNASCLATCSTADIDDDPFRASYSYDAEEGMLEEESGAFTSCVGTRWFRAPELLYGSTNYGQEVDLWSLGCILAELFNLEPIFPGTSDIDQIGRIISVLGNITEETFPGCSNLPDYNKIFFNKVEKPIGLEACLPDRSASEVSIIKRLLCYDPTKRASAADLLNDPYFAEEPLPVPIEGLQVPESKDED
Outline: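 Rice kinase domain constructs were expressed in E. coli, purified, and tested by differential scanning fluorimetry with compound added in DMSO. Each well of a 96-well plate held 19.5 μl of 2 μM kinase in 100 mM potassium phosphate pH 7.5, 150 mM NaCl, 10% glycerol and 5 × SYPRO Orange, and fluorescence was read from 25°C to 95°C at 0.05°C/s. The melting temperature shift is the mean of triplicates, taken against protein with DMSO alone after Boltzmann fitting.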

Row | SMILES | thermal shift delta Tm [°C]
1 | CC(C)(C)c1cnc(CSc2cnc(NC(=O)C3CCNCC3)s2)o1 | 2.84
2 | CN(C)C/C=C/C(=O)Nc1cc2c(Nc3ccc(F)c(Cl)c3)ncnc2cc1O[C@H]1CCOC1 [Afatinib (BIBW2992) Dimaleate] | 0.61
3 | O=C1c2c(O)cc(O)cc2OC(c2ccc(O)c(O)c2)C1O (centres undefined) [Taxifolin (Dihydroquercetin)] | 0.59
4 | CCN(CC)CCNC(=O)c1c(C)[nH]c(/C=C2\C(=O)Nc3ccc(F)cc32)c1C [Sunitinib Malate] | 0.19
5 | COc1cc(Nc2ncc(F)c(Nc3ccc4c(n3)N(COP(=O)(O)O)C(=O)C(C)(C)O4)n2)cc(OC)c1OC [Fostamatinib (R788)] | 0.25
6 | CC(C)(C)c1nc(-c2ccc(NC(=O)Nc3cccc(C(F)(F)F)c3)c3ccccc23)c2c(N)nccn12 [kira6] | 0.73
7 | CNC(=O)c1cc(Oc2ccc(NC(=O)Nc3ccc(Cl)c(C(F)(F)F)c3)cc2)ccn1 [Sorafenib Tosylate] | 2.15
8 | CC(=O)Nc1nc(C)c(-c2ccc(Cl)c(S(=O)(=O)NCCO)c2)s1 | 0.43
9 | CCc1nc(-c2cccc(C)c2)c(-c2ccnc(NC(=O)c3ccccc3)c2)s1 | 0.77
10 | C[C@@]1(C(=O)Nc2ccc(F)nc2)CCCN1c1nc(Nc2cc(C3CC3)n[nH]2)c2cccn2n1 | -0.88
11 | COc1ccc(Cl)cc1NC(=O)Nc1cc(C)nc2ccccc12 | 0.69
12 | C=CC(=O)Nc1cccc(Nc2nc(Nc3ccc(OCCOC)cc3)ncc2F)c1 | 0.96
13 | CC(C)c1c2cc(-c3ccnc(NC4CCC(NC5CCOCC5)CC4)n3)ccc2nn1C (centres undefined) | 0.19
14 | C[C@H]1CNC(=O)c2cnn3ccc(nc23)N[C@H](C)c2cc(F)ccc2O1 | -0.23
15 | Cn1cc(-c2ccc3c(c2)CCN3C(=O)Cc2cccc(C(F)(F)F)c2)c2c(N)ncnc21 | 0.97
16 | Cn1c(=O)c(F)c(Nc2ccc(I)cc2F)c2c(=O)n(C[C@@H](O)CO)cnc21 | 0.76
17 | CNC(=O)c1cccc(-c2ccc3c(N4CCOC[C@@H]4C)nc(N4CCOC[C@@H]4C)nc3n2)c1 [Vistusertib (AZD2014)] | 0.59

Row | SMILES | thermal shift delta Tm [°C]
18 | Cc1nc(Nc2cnn(C3CCNCC3)c2)nc2c1N(C)C(=O)c1cc3ccccc3cc1N2C | 0.22
19 | COc1cc2/c(=N/c3ccc(Br)cc3F)nc[nH]c2cc1OCC1CCN(C)CC1 [Vandetanib (ZD6474)] | 1.8
20 | CCn1c(C(=O)N(C2CC2)C2CC2)cc2c3c(ncn3C)c(Nc3cc(C)n(C)n3)nc21 | 0.64
21 | OCCn1cc(-c2cnc3nnn(Cc4ccc5ncccc5c4)c3n2)cn1 | 0.46
22 | N#CC[C@H](C1CCCC1)n1cc(-c2ncnc3[nH]ccc23)cn1 | 0.57
23 | CCn1nc(C2CCN(C(=O)CCO)CC2)nc1-c1cnc(N)c(-c2nnc(C(C)(C)C)o2)n1 | 0.93
24 | CC(C)(C)c1cc(NC(=O)Nc2ccc(Oc3ccnc4[nH]c(=O)cnc34)cc2F)n(-c2ccccc2)n1 | 0.49
25 | CO[C@H]1CC[C@H](N2C(=O)CNc3ncc(-c4ccc(C(C)(C)O)nc4)nc32)CC1 | 0.55
26 | CC[C@@H]1C(=O)N(C)c2cnc(Nc3ccc(C(=O)N[C@H]4CC[C@H](N5CCN(CC6CC6)CC5)CC4)cc3OC)nc2N1C(C)C [Volasertib (BI 6727)] | 0.34
27 | COc1ccc2c(c1)[C@]1(C[C@H]1c1ccc3c(/C=C/c4ccc(CN5C[C@@H](C)O[C@@H](C)C5)cc4)n[nH]c3c1)C(=O)N2 | 0.46
28 | O=C(Nc1nc2cccc(-c3ccc(CN4CCS(=O)(=O)CC4)cc3)n2n1)C1CC1 [Filgotinib (GLPG0634)] | 0.31
29 | CCn1c(-c2nonc2N)nc2c(C#CC(C)(C)O)ncc(OC[C@H]3CCCNC3)c21 | 0.88
30 | Cc1cnc(Nc2ccc(OCCN3CCCC3)cc2)nc1Nc1cccc(S(=O)(=O)NC(C)(C)C)c1 | 0.29
31 | Cc1cc(Nc2cc(N3CCN(C)CC3)nc(/C=C/c3ccccc3)n2)n[nH]1 [ENMD-2076 L-(+)-Tartaric acid] | 0.62
32 | CC#CC(=O)N1CC[C@@H](n2c(=O)n(-c3ccc(Oc4ccccc4)cc3)c3c(N)ncnc32)C1 [ONO-4059 (GS-4059) hydrochloride] | 0.35
33 | CCN1CCN(Cc2ccc(Nc3ncc(F)c(-c4cc(F)c5nc(C)n(C(C)C)c5c4)n3)nc2)CC1 | 0.41
34 | CN(C)C[C@@H]1CCn2cc(c3ccccc32)C2=C(C(=O)NC2=O)c2cn(c3ccccc23)CCO1 | 0.46
